# Assay outcomes (PubChem BioAssay)
# C diff growth – blocks growth of Clostridium difficile; 0.25% of 86,000 active; growth activity, negative = inhibition, % at 16 µg/mL (by protocol); Clostridium difficile clinical isolate growth, OD600, 24 h; active compounds read low;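 active means mean growth activity at or below -80% and every replicate also at or below -80%; inconclusive means mean at or below -80% but some replicate above -80%; inactive means mean growth activity above -80%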;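 further: 0% = DMSO wells and -100% = levofloxacin 16 µg/mL wells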
# Pf Dd2 inh – P. falciparum Dd2 growth inhibition; SYBR Green, 72 h; active compounds read low; activity change, % at 10 µM; 2.3% of 94,000 active; AID 1159554; in the data active means activity change below about -80%; inconclusive means no clear call, values can overlap the other calls
# T cruzi growth-1 – blocks T. cruzi growth in NIH3T3 culture | T. cruzi beta-gal in NIH3T3, GalScreen luminescence, 90 h | inhibition, % at 8.34 µM | 5.9% of 77,000 active | AID 624255;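 active means mean inhibition above about 93%, with at least 55% of replicates each passing it, limit read from the data, passing the limit was not always enough; inconclusive means only one of those two conditions holds; inactive means neither condition holds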
# T cruzi growth-2 – blocks T. cruzi growth in NIH3T3 host cells; shares compounds with T cruzi growth-1; T. cruzi beta-gal in NIH3T3, GalScreen luminescence, 90 h; inhibition, % at 8.35 µM; 72% of 5,600 active; AID 651739;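 active means mean replicate inhibition above about 95% and at least 55% of replicates individually reaching it, limit read from the data; inconclusive means only one of the two criteria is met; inactive means neither criterion is met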
# T cruzi growth-3 – Trypanosoma cruzi proliferation inhibition | shares compounds with T cruzi growth-1 | T. cruzi beta-gal in NIH3T3, GalScreen luminescence, 90 h | inhibition, % at 2.09 µM | 21% of 5,600 active | AID 651740;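 active means mean inhibition above about 95%, with at least 55% of replicates also reaching it, limit read from the data; inconclusive means meets just one of the two conditions; inactive means meets neither condition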;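 further: plate controls were neutral control median for no effect and positive control median for full effect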
# 3T3 cytotox – cytotoxicity in mouse NIH/3T3 fibroblasts; shares compounds with T cruzi growth-1; NIH/3T3 viability, CellTiter-Glo ATP luminescence, 90 h; cytotoxicity (signal decrease), % at 8.35 µM; 14% of 5,600 active;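 active means mean signal decrease across replicates above about 35% based on untreated-well scatter, with enough replicates individually passing, limit read from the data; inconclusive means no rule stated though some were filed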;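 further: 0% = median of neutral control wells and 100% = median of positive control wells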
# 3T3 cytotox 2 – kills mouse NIH/3T3 fibroblasts; NIH/3T3 viability, CellTiter-Glo ATP luminescence, 90 h; 56% of 5,600 active; inhibition, % at 24.9 µM; AID 651744; shares compounds with T cruzi growth-1;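 active means mean loss of cell viability signal at or above a set limit, and enough replicates individually reaching it; inconclusive means meets only the mean limit or only the replicate share; inactive means meets neither condition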;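 further: 0% = median of neutral control wells and 100% = median of positive control wells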
# * marks the source's active call; other numbers are inactive results; ? = inconclusive; . = no result shown. In the library only some 6.8% were active in any assay of this set; here they are far more common.
SMILES,C diff growth,Pf Dd2 inh,T cruzi growth-1,T cruzi growth-2,T cruzi growth-3,3T3 cytotox,3T3 cytotox 2
O=C(O)C[C@@H]1C[C@H]2c3cc(NC(=O)C4CCOCC4)ccc3O[C@H]2[C@@H](CO)O1,-2,-2,.,.,.,.,.
Cc1cccc(S(=O)(=O)N2CCCCN3[C@H](C2)[C@H](c2ccc(-c4ccccc4)cc2)[C@@H]3CO)c1,1,-50,93,.,.,.,.
O=C(C[C@H]1C=C[C@H](NC(=O)CN2CCOCC2)[C@H](CO)O1)NC1CCC1,1,6,.,.,.,.,.
C[C@H](CO)N1C[C@H](C)[C@H](CN(C)C(=O)c2cccnc2)Oc2cc(C#CC3CC3)ccc2S1(=O)=O,1,-13,5,.,.,.,.
CCCNC(=O)N(C)C[C@@H]1Oc2ncc(C#CC3CC3)cc2C(=O)N([C@@H](C)CO)C[C@@H]1C,.,23,78,.,.,.,.
C[C@H](CO)N1C[C@H](C)[C@H](CN(C)S(=O)(=O)c2ccccc2)OCCCC[C@H](C)Oc2ccc(NS(=O)(=O)c3ccc(Cl)cc3)cc2C1=O,-9,-33,118*,104*,88,-18,-5
CO[C@H]1CN(C)C(=O)c2ccc(NC(=O)c3ccccc3F)cc2OC[C@H](C)N(CC2CCOCC2)C[C@@H]1C,-6,-4,.,.,.,.,.
O=C(Nc1ccc2c(c1)OCO2)N[C@@H]1CC[C@H](CCNC(=O)C2CC2)O[C@H]1CO,.,7,-3,.,.,.,.
C[C@H](CO)N1C[C@H](C)[C@H](CN(C)C(=O)C2CC2)Oc2ncc(C#Cc3cccc(F)c3)cc2C1=O,3,-18,61,.,.,.,.
O=S(=O)(c1cccc(F)c1)N1CC[C@@H]2[C@@H](CO)Nc3ccc(C#Cc4ccccc4F)cc3[C@@H]21,1,-42,?,104*,112*,3,7
COc1ccc(-c2ccc([C@@H]3[C@@H](CO)N4CCCCN(C(=O)c5ccc6c(c5)OCO6)C[C@@H]34)cc2)cc1,1,-76,115*,98*,39,2,43*
CCCC#Cc1ccc2c(c1)O[C@H](CN(C)C(=O)c1ccccc1F)[C@@H](C)CN([C@@H](C)CO)S2(=O)=O,13,-79,74,.,.,.,.
N#C[C@@H]1[C@@H](c2ccc(C#CCC3CCCC3)cc2)[C@H](CO)N1C(=O)c1ccccn1,-6,-24,97*,?,112*,-1,107*
CO[C@H]1CN(C)C(=O)c2ccc(NC(=O)Nc3ccc(C(F)(F)F)cc3)cc2OC[C@@H](C)NC[C@H]1C,.,-28,-2,.,.,.,.
C[C@H]1CN([C@@H](C)CO)C(=O)c2cccc(NC(=O)Nc3ccc(C(F)(F)F)cc3)c2O[C@H]1CN(C)Cc1ccc2c(c1)OCO2,.,-25,99*,106*,103*,5,98*
COc1ccc(S(=O)(=O)Nc2cccc3c2O[C@@H](CN(C)Cc2ccc(C(=O)O)cc2)[C@@H](C)CN([C@H](C)CO)C3=O)cc1,.,6,101*,-30,3,0,5
C[C@H]1CN([C@@H](C)CO)C(=O)c2cc(NC(=O)C3CC3)ccc2O[C@@H]1CN(C)S(=O)(=O)c1ccc(Cl)cc1,-4,-38,-10,.,.,.,.
CCCNC(=O)C[C@@H]1CC[C@@H]2[C@H](COc3ccc(NC(=O)CCC)cc3C(=O)N2C)O1,.,-23,9,.,.,.,.
C[C@@H]1CCCCO[C@H](CN(C)C(=O)CCC(F)(F)F)[C@H](C)CN([C@@H](C)CO)C(=O)c2cc(NS(=O)(=O)c3ccccc3)ccc2O1,-4,-28,47,.,.,.,.
Cc1cc(C(=O)Nc2cccc3c2O[C@H](CN(C)Cc2ccncc2)[C@@H](C)CN([C@H](C)CO)C3=O)n(C)n1,-2,15,3,.,.,.,.
